# Data reported in PubChem BioAssay AID435017 (Vanderbilt High Throughput Screening Facility, 2010).
# Results with a measured potency or affinity are listed apart. Values without a mark were called inactive.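 Rule for the calls: active = compounds with a dose-dependent response across tested concentrations; inactive = the rest.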
# Molecular target: ATP-sensitive inward rectifier potassium channel 1 (Homo sapiens) (UniProt P48048)
# Test: ROMK inhibition by analog compounds, SAR follow-up, cell-based, thallium flux, analog library (AID 435017)
# Conditions: Tet-inducible ROMK, thallium flux fluorescence; series mostly up to 10 µM; normalised thallium flux, lower = inhibition: at the top concentration
# Sequence of ATP-sensitive inward rectifier potassium channel 1 (Homo sapiens) (P48048 whole entry, looked up): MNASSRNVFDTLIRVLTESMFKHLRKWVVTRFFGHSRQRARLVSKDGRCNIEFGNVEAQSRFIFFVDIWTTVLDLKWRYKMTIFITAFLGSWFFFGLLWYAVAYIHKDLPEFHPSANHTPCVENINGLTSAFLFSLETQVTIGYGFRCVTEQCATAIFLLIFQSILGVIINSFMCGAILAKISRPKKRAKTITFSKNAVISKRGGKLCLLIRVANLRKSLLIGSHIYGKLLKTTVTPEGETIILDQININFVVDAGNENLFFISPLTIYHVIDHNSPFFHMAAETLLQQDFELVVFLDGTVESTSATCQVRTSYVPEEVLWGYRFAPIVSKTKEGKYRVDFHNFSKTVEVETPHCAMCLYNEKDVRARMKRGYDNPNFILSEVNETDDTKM
row,Structure (SMILES),"normalised thallium flux, lower = inhibition"
1,O=[N+]([O-])c1ccc(CN2CCOCCOCCN(Cc3ccc([N+](=O)[O-])cc3Cl)CCOCC2)c(Cl)c1,52% [at 100 µM]
2,COCCN(CCOC)Cc1ccc([N+](=O)[O-])cc1,71% [at 100 µM]
3,O=[N+]([O-])c1cccc(CN2CCOCCOCCN(Cc3cccc([N+](=O)[O-])c3)CCOCC2)c1,11% [at 100 µM]
4,CN(C)S(=O)(=O)c1ccc2nc(COCc3nc4ccc(S(=O)(=O)N(C)C)cc4[nH]3)[nH]c2c1,89%
5,c1ccc2[nH]c(COCc3nc4ccccc4[nH]3)nc2c1,89%
6,O=S(=O)(c1ccc(CN2CCOCCOCCN(Cc3ccc(S(=O)(=O)C(F)(F)F)cc3)CCOCC2)cc1)C(F)(F)F,65% [at 100 µM]
7,O=[N+]([O-])c1ccc(CN2CCOCCOCCN(Cc3ccc([N+](=O)[O-])cc3[N+](=O)[O-])CCOCC2)c([N+](=O)[O-])c1,78.6%
8,O=[N+]([O-])c1ccc(S(=O)(=O)N2CCOCCOCCN(S(=O)(=O)c3ccc([N+](=O)[O-])cc3)CCOCC2)cc1,87.3%
9,Fc1ccc2nc(COCc3nc4ccc(F)cc4[nH]3)[nH]c2c1,84%
10,Fc1ccc(CN2CCOCCOCCN(Cc3ccc(F)c(F)c3)CCOCC2)cc1F,20% [at 100 µM]
11,CS(=O)(=O)c1ccc(CN2CCOCCOCCN(Cc3ccc(S(C)(=O)=O)cc3)CCOCC2)cc1,68% [at 100 µM]
12,O=C(c1ccc([N+](=O)[O-])cc1)N1CCOCCOCCN(C(=O)c2ccc([N+](=O)[O-])cc2)CCOCC1,80.9%
13,O=C(Nc1ccc([N+](=O)[O-])cc1)N1CCOCCOCCN(C(=O)Nc2ccc([N+](=O)[O-])cc2)CCOCC1,80.7%
14,O=[N+]([O-])c1ccc2nc(COCc3nc4ccccc4[nH]3)[nH]c2c1,89% [at 3.33 µM]
